Laboratory results as given in PubChem BioAssay AID504834 (National Center for Advancing Translational Sciences (NCATS), 2011).
Screen size: about 320,000 compounds; about 22,000 (6.9%) were called active. Another 27% or so got no clear call; they are omitted. Shown is part of a subset that was picked to be rich in actives. A number with no mark means an inactive call. Calls follow the shape of the dose curve; as a rule, active = well fitted inhibition curve with a large enough effect; inconclusive = small, poorly fitted or top-dose-only effect, or another doubt; inactive = no such curve, though single readings can be large or run the other way.

Test: Primary qHTS for delayed death inhibitors of the malarial parasite plastid, 96 hour incubation
Settings: P. falciparum luciferase reporter growth; series mostly up to 28.7 µM; activity change, negative = inhibition: at the top concentration
Outline: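 Erythrocytes infected with luciferase-expressing P. falciparum were dispensed at 2% hematocrit and 0.05% parasitemia (final), then incubated with compounds 96 hours at 37 C in 5% CO2. Luminescence after detection reagent addition reported growth.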
% is scaled to controls: 0 for no effect and ±100 for the full control effect; potency is read from the fitted curve at half-maximal effect.

Row | SMILES | activity change, negative = inhibition [%] | Potency
1 | COc1ccc(-c2nc(CCNC(=O)c3ccc(Br)o3)cs2)cc1 |  | 8.28 µM (active)
2 | Cc1ccc(-c2nc(CS(=O)(=O)CC(=O)NCc3ccc4c(c3)OCO4)c(C)o2)cc1 |  | 14.7 µM (active)
3 | CCOc1ccc(Cn2nnc(C(=O)NCc3ccccc3)c2N)cc1 | 2.1 | 
4 | CCCCn1c(N)c(N(CC(C)C)C(=O)c2cnc(C)cn2)c(=O)[nH]c1=O | 23.4 | 
5 | Cc1c(C(=O)N2CCOCC2)[nH]c2ccc(OCc3ccccc3)cc12 | 17.7 | 
6 | Cc1cccc(OCCC(=O)OCc2csc(CC(=O)Nc3ccccc3C)n2)c1 | -1.27 | 
7 | COc1ccc(-c2n[nH]c(C)c2-c2ccccc2OC)c(O)c1 |  | 11.7 µM (active)
8 | CCO[C@H]1OC(C(=O)O)=C[C@@H](C2CCCCC2)[C@@H]1CCCO | 40.6 | 
9 | COc1ccc(C(=O)NC2CC2)cc1OC1CCN(C/C=C/c2ccccc2)CC1 |  | 11.7 µM (active)
10 | Cn1nccc1NS(=O)(=O)c1ccc(F)cc1 | -10.2 | 
11 | CN(C)Cc1c(C(=O)N/N=C/c2ccccc2OCc2ccc(F)cc2)nnn1-c1nonc1N | 42.8 | 
12 | O=c1[nH]c(=O)n(-c2ccc(F)cc2)c(O)c1C=NCCN1CCCCC1 | -0.537 | 
13 | COc1ccc(CNC(=O)CSc2n[nH]c(N)n2)cc1OC | 5.59 | 
14 | CCOC(=O)C(C)n1cnc2c(nnn2-c2cccc(OC)c2)c1=O (configuration not stated) | -28.3 | 
15 | CC(CN1CCOCC1)OC(=O)c1ccc(Cl)cc1Cl (configuration not stated) | 5.52 | 
16 | COCCNC(=O)CCCn1c(=O)c2ccccc2n(Cc2cccc([N+](=O)[O-])c2)c1=O | -27.3 | 
17 | CCO[C@H]1OC(C(=O)N2CCOCC2)=C[C@@H](c2ccc3c(c2)OCO3)[C@@H]1CCCO | 39.4 | 
18 | CC(=O)c1ccc(NC(=O)c2cc(-c3cccs3)on2)cc1 | 263 | 
19 | CCc1nnc(NC(=O)CCC(=O)N2CCN(c3cc(C)ccc3C)CC2)s1 | 5.92 | 
20 | COc1cccc(/C=N\NC(=O)C2=NNC(=O)C2C)c1O (configuration not stated) |  | 4.15 µM (active)
21 | CCC1(CC)NC(=O)N(CC(=O)OCC(=O)c2cc(C)c(C)cc2C)C1=O | 29.7 | 
22 | C/C(=N\NC(=S)NCc1ccccc1)C1CCCCC1 |  | 6.57 µM (active)
23 | O=C(NC1CCCC1)c1cc(-c2ccccc2)on1 | -2.14 | 
24 | COc1ccc(-c2cnc(SCCNC(=O)c3ccc4c(c3)OCO4)[nH]2)cc1 | -6.78 | 
25 | CC(=O)c1ccc2c(ccc3ccccc32)c1 | 55.4 | 
26 | O=C(CCN1CCCO1)N1CCCC(N2CCN(c3cccc(C(F)(F)F)c3)CC2)C1 (configuration not stated) | -24.3 | 

Row | SMILES | activity change, negative = inhibition [%] | Potency
27 | C=CCN1C(=O)C(O)(CC(=O)c2ccccn2)c2ccccc21 (configuration not stated) | -40.1 | 
28 | CCC(C(=O)NC1CCCC1)N(C(=O)Cn1nnc(-c2ccc(C)o2)n1)c1ccc(OC)c(OC)c1 (configuration not stated) | -18.7 | 
29 | CC(C)[C@@H](NC(=O)OC(C)(C)C)C(=O)NCC1CCC(C(=O)N[C@@H](Cc2ccccc2)C(=O)O)CC1 (some centres not stated) | -3.55 | 
30 | CC(=O)NC(=O)c1ccccc1O |  | 5.36 µM (active)
31 | Cc1ccc(N(CC(=O)NCC2CCCO2)C(=O)CNS(=O)(=O)c2ccc(Cl)cc2)cc1 (configuration not stated) | -13.8 | 
32 | COc1ccc(/C=N/NC(=O)c2ccc(Cl)cc2)cc1COC(C)=O | 13.5 | 
33 | Clc1ccc(-c2csc(-c3ccncc3)n2)cc1 |  | 0.185 µM (active)
34 | COc1cccc2cc(C(N)=O)/c(=N\NC(=O)c3ccccc3)oc12 | -23.7 | 
35 | CCOC(=O)C1CCN(S(=O)(=O)c2c(C)noc2C)CC1 | 13.3 | 
36 | C/C(=C\c1ccco1)CN1CCC(N2CCC(C(=O)N3CCOCC3)CC2)CC1 |  | 5.86 µM (active)
37 | CNC(=O)CN1C(=O)NC(c2ccccc2)(c2ccccc2)C1=O | 36.1 | 
38 | COc1ccc(-n2cc(CN(C)Cc3n[nH]c(=O)[nH]3)c(-c3cccc(F)c3)n2)cc1 | 1.24 | 
39 | COc1ccc(CNC(=O)COC(=O)c2c(C)nn(-c3ccccc3)c2C)cc1OC | 53.4 | 
40 | CCC1(c2ccccc2)C(=O)NC(=O)N(C)C1=O (configuration not stated) |  | 15.1 µM (active)
41 | Cc1ccc2c(c1)N(CC(=O)N1CCOCC1)C(=O)CO2 | -14.3 | 
42 | Cc1ccc(N(C(=O)CC2NC(=O)NC2=O)C2(C(=O)NC3CCCC3)CCCCC2)cc1 (configuration not stated) | 43.8 | 
43 | Cc1cccc(NC(=O)c2ccc3ccccc3n2)n1 | 32 | 
44 | O=C1CCCN1CCCNc1ncnc2c1[nH]c1ccccc12 | 13.3 | 
45 | CCOC(=O)CCNC(=O)N1CCCC(C(=O)c2ccccc2SC)C1 (configuration not stated) | -6.64 | 
46 | C#CC(C)(C)NC(=O)c1cnc(-c2ccccc2)nc1-c1ccccc1 | -11.7 | 
47 | COc1ccc(-n2cnnc2SCC(=O)Nc2cccc(S(N)(=O)=O)c2)cc1 | -2.69 | 
48 | CCOC(=O)c1[nH]c2ccc(OC)cc2c1NC(=O)N1CCOCC1 |  | 14.7 µM (active)
49 | COc1ccc(Cl)cc1NS(=O)(=O)c1cccc(C(=O)NC2CCC(O)CC2)c1 (configuration not stated) | -3.89 | 
50 | Cc1ccc(CN(Cc2cccnc2)C(=S)Nc2cccc(Cl)c2C)cc1 | -17.2 | 
51 | COc1ccc(-c2nc(CS(=O)(=O)CC(=O)NCc3cccc(Br)c3)c(C)o2)cc1 | 0.16 | 
52 | COc1ccc2ccn(C)c2c1 | 33.3 | 
